The list is not random: actives were taken first. Their share in the collection is about 11%.
PNC inhibitor: inhibitors of perinucleolar compartment assembly. PC3M PTB-GFP, PNC prevalence imaging, 16 h; active compounds read low. 3.1% of 140,000 active. activity change (PNC), negative = inhibition, % at 10 µM;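 active means readout at or below -70, meaning at least 70% loss of cells showing the perinucleolar compartment, a nuclear body marking cancer cells; inconclusive means readout between -30 and a set limit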;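 further: plate controls were DMSO wells for no effect and camptothecin positive control wells for full effect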
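Compounds are pinned in duplicate onto adhered PC3M cells stably expressing GFP-tagged PTB and incubated 16 h at 37 C. Cells are then fixed, nuclei stained with Hoechst, and PNC-positive cells counted.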
HPGD inh: HPGD (human) dehydrogenase inhibition; P15428; purified HPGD, NADH fluorescence kinetic, PGE2 substrate; Potency, µM, for the others: at the highest dose activity change, negative = inhibition, usual class: inhibitors; 4.3% of 150,000 active; further: potency means the concentration at half of the fitted maximal effect
Target sequence (P15428 whole entry, looked up): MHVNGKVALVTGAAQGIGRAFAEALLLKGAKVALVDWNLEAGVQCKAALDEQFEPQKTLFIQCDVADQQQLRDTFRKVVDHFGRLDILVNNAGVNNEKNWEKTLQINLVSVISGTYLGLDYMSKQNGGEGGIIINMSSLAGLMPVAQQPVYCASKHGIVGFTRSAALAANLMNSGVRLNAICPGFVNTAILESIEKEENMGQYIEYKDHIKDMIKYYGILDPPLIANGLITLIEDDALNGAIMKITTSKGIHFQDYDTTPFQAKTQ
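20 nM HPGD preincubated 15 min at room temperature with compound in 50 mM Tris-HCl pH 8, 0.01% Tween 20. Started with 1 mM NAD+ and 30 uM prostaglandin E2; NADH fluorescence (360/450 nm) read 5 times over 30-s intervals, last minus first.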
ALDH1A1 block: blocks purified human ALDH1A1 activity; P00352; Purified ALDH1A1, NADH fluorescence, propionaldehyde substrate; Potency, µM (highest dose often 75.3 µM), for the others: at the top dose activity, negative = inhibition, usual class: inhibitors; 7.3% of 220,000 active; AID 1030;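 further: potency means the concentration at half of the fitted maximal effect; plate controls were no enzyme wells and a reference inhibitor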
Target sequence (P00352 whole entry, looked up): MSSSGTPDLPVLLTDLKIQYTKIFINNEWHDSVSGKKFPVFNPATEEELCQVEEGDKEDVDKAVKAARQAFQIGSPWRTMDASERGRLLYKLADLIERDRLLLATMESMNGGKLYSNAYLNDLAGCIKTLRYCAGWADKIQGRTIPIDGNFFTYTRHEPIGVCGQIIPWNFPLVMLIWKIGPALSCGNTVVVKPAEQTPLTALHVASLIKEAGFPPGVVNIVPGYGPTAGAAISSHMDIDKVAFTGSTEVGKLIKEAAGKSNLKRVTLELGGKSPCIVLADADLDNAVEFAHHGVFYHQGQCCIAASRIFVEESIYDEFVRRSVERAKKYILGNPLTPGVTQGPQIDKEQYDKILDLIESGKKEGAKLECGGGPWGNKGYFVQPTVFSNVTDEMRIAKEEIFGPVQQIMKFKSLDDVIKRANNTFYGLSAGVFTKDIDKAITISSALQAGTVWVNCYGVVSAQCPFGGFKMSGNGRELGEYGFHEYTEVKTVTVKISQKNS
NPSR antagonist: antagonists of human neuropeptide S receptor cAMP signaling | 1% of 220,000 active | CHO-NPSR cells, cAMP TR-FRET, antagonist mode | Q6W5P4 | Potency, µM (top dose mostly 38.3 µM), without a hit: top-dose activity change, negative = inhibition, actives largely listed as inhibitors; active means well fitted curve in the direction sought with a large enough effect; inconclusive means small, poorly fitted or top-dose-only effect, or another doubt; inactive means no such curve, though single readings can be large; an effect the other way counts as inactive or inconclusive; further: potency means the concentration at half of the fitted maximal effect; nearly all actives have a fitted effect of over 50% in size
IMPase cell inh: membrane-permeable compound that blocks inositol monophosphatase | CHO-M1 cells, IP1 accumulation, HTRF TR-FRET ratio | inhibition (IP1 accumulation), % at 46.1 µM | 120,000 tested, under 10 active; active means well fitted curve in the direction sought with a large enough effect in the signal ratio, not every such curve was filed as active; inconclusive means small, poorly fitted or top-dose-only effect, or a change in a side signal; inactive means no such curve, though single readings can be large or run the other way; the % refers to the signal ratio;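 further: cells stimulated with carbachol in lithium chloride buffer; plate controls were DMSO basal wells for no effect and reference inhibitor wells for full effect; higher means more IMPase inhibition seen as more IP1 and lower FRET ratio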
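Measured: the HTRF emission ratio (665/620 nm) plus the 620 nm donor channel, each fitted to the Hill equation to give AC50. Cells were CHO-M1 given compounds up to 46 uM and a 30 min carbachol stimulation at 37C.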
IMPase Li inh: membrane-permeable IMPase blocker, potentiated with lithium; CHO-M1 cells, IP1 TR-FRET (IP-One), carbachol + lithium; Potency, µM (top dose mostly 59.4 µM), inactives show at the highest dose activity, negative = IMPase inhibition, hits mostly inhibitors; 0.35% of 210,000 active; active means well fitted curve in the direction sought with a large enough effect; inconclusive means small, poorly fitted or top-dose-only effect, or another doubt; inactive means no such curve, though single readings can be large; an effect the other way counts as inactive or inconclusive;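 further: IP1 builds up when IMPase is blocked and the TR-FRET signal falls; potency means the concentration at half of the fitted maximal effect; plate controls were basal vehicle for no effect and high inhibitor control for full effect; nearly all actives have a fitted effect of over 50% in size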
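CHO cells stably expressing M1 receptor (2000/well, cultured 16–30 h) treated 30 min at 37C with compound plus low lithium. Cytosolic IP1 by TR-FRET (665/620 ratio and 620 channel) after 10 min lysis; AC50 by Hill fit.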
* hit, by the source's call; ? = inconclusive; nt = not tested or not shown; [ ] = dose if it differs, or a comment. Unless noted, the call rests on the fitted dose curve; in most records, active means well fitted inhibition curve with a large enough effect (not every such curve was filed as active); inconclusive means small, poorly fitted or top-dose-only effect, or another doubt; inactive means no such curve, though single readings can be large or run the other way. Unless noted, on the % scale 0 is the no-effect control and ±100 the full control effect.

SMILES	PNC inhibitor	HPGD inh	ALDH1A1 block	NPSR antagonist	IMPase cell inh	IMPase Li inh
O=C(NNC(=S)Nc1ccccc1)c1ccncc1	-12	-11%	?	-4%[46.1 µM]	-18	-10%[38.3 µM]
CC1=C(C(=O)Nc2ccccc2C(F)(F)F)C(c2ccc(C)s2)NC(=S)N1 (configuration not stated)	nt	nt	0.63µM*	-22%	nt	3%
CN(c1ccccc1)c1ccc(/C=C/[N+](=O)[O-])cc1	7	32µM*	8.9µM*	?	nt	17%
CC1CCCCC1NC(=O)C1CCN(S(=O)(=O)c2ccc3c(c2)CCC(=O)N3)CC1 (configuration not stated)	20	-15%	-5%	-10%[46.1 µM]	2	3%[38.3 µM]
FC(F)Oc1ccc(NC(=S)Nn2cnnc2)cc1	nt	nt	7.9µM*	12%	nt	-5%
Cc1ccc(NC(=O)CN2C(=O)S/C(=C\c3cc(C)n(C)c3C)C2=O)cc1	71	-1%	2%	-7%[46.1 µM]	7	-14%[38.3 µM]
Cc1nnc(SCc2ccc(F)cc2)s1	?	-10%	4%	4%[46.1 µM]	0	-3%[38.3 µM]
COc1ccc(C(=O)COC(=O)c2ccc(NC(=O)c3ccccc3)cc2)cc1	-1	?	?	4%[46.1 µM]	8	11µM*
CC(N=Cc1cc([N+](=O)[O-])ccc1O)c1ccccc1 (configuration not stated)	nt	nt	?	11%	nt	-15%
CCOc1ccc(C(=O)N2CCCCCC2)cc1	38	2µM*	-8%	-6%[46.1 µM]	-5	5%[38.3 µM]
CCCCC#Cc1nc(N)c2ncn([C@@H]3O[C@@H](C(=O)NCC)[C@H](O)[C@@H]3O)c2n1	nt	nt	nt	nt	-3	nt
Cc1onc(-c2c(Cl)cccc2Cl)c1C(=O)NCCc1ccc(S(N)(=O)=O)cc1	7	32µM*	3%	-15%[46.1 µM]	8	22%[38.3 µM]
COc1ccccc1-n1c(C)cc(C=O)c1C	2	-7%	14µM*	-14%[46.1 µM]	2	34%[38.3 µM]
COCCn1c(CNc2ccc(F)cc2)nnc1SCC(=O)Nc1ccc(OC)cc1OC	0	-11%	13µM*	-12%[46.1 µM]	-15	-15%[38.3 µM]
CN(C)CCN(C(=O)c1cccc(Cl)c1)c1nc2c(Cl)cccc2s1	-1	-13%	-1%	-20%	3	12%
O=C1Nc2ccccc2/C1=N\c1sc2c(c1C(=O)Nc1ccccc1)CCCC2	55	-9%	25µM*	-10%	5	1%
O=C(CNc1ccc(Br)cc1)NNC1=NCCC1	-113*	-1%	17%	12%	nt	1%
Cc1ccc(S(=O)(=O)Nc2nc3ccc(S(=O)(=O)N4CCCC4)cc3s2)cc1	12	13µM*	0.16µM*	-17%[46.1 µM]	0	-7%[38.3 µM]
CCN(CC)CC(=O)Nc1c(C)cc(C(C)(C)C)cc1C	?	25µM*	0%	2%[46.1 µM]	0	13%[38.3 µM]
Fc1c(F)c(F)c(N=Cc2ccc3ncccc3c2)c(F)c1F	-30	-7%	8.9µM*	5%	nt	-14%
CN(C)c1nc(=NCc2ccco2)ss1	nt	nt	10µM*	?	nt	nt
O=C(CN1CCCCC1)Nc1cc(Cl)ccc1Oc1ccccc1	nt	nt	-1%	?	nt	23%
O=C(NCN1CCN(c2ccccc2F)CC1)c1ccccc1	-8	0%	5%	-10%[46.1 µM]	-6	-5%[38.3 µM]
COc1ccc(/C=C/C(=O)Oc2cccc(/C=N/NC(=O)COc3c(C)cccc3C)c2)cc1	30	-15%	10%	-20%[46.1 µM]	2	1%[38.3 µM]
O=S(=O)(N/N=C\c1ccc(-c2ccccc2Cl)o1)c1ccccc1	?	16µM*	-2%	-8%[46.1 µM]	5	6%
SMILES	PNC inhibitor	HPGD inh	ALDH1A1 block	NPSR antagonist	IMPase cell inh	IMPase Li inh
COc1ccc(C(=O)NCC(=O)OCC(=O)Nc2cc([N+](=O)[O-])ccc2F)cc1	nt	nt	1.6µM*	8%	nt	1%
COc1cccc(C(=O)NC(=S)Nc2ccc(N(C)C)cc2)c1	15	-17%	10µM*	-2%	nt	14%
CCN(CC)CCC(c1cc(OC)c(OC)c(OC)c1)c1c(OC)cc(OC)c2c(C)cc(=O)oc12 (configuration not stated)	nt	nt	nt	-39%	nt	nt
COc1cccc(C(=O)NC2CCN(CC(=O)NCc3ccccc3OC)CC2)c1	1	-4%	-14%	-2%[46.1 µM]	1	-2%[38.3 µM]
S=c1[nH]nc(COc2ccccc2)n1/N=C/c1ccccn1	11	?	?	-10%	nt	0%
O=C1/C(=C/c2ccc(N3CCCC3)cc2)NC(=S)N1C1CC1	45	-7%	16µM*	?	5	51%[38.3 µM]
Cc1occc1C(=O)NC(C)C12CC3CC(CC(C3)C1)C2 (configuration not stated)	nt	nt	0%	20%	nt	10%
COC(=O)CCCC1=CC2=CC(=O)C(C)(OC(=O)c3cccs3)C(=O)C2=CN1Cc1ccco1 (configuration not stated)	nt	-4%	-15%[13.5 µM]	-8%	nt	3%
Cn1cc(Br)c(C(=O)N/N=C/c2cccc(OC3CSC3)c2)n1	41	?	-5%	-3%	nt	20%
O=C(O)C1CC=CCC1C(=O)N1CCN(c2nc(-c3ccccc3Cl)c3cc(Br)ccc3n2)CC1 (configuration not stated)	-5	-20%	?	13µM*	?	11µM*
COc1ccc(NC(=O)CSc2nnc(-c3ccccn3)n2N)cc1	21	-12%	4%	-4%[46.1 µM]	4	-9%[38.3 µM]
CCn1c(NC(=O)c2ccc(C)cc2)c2ccccc2nc1=O	-90*	1%	3%	-7%[46.1 µM]	-1	0%
O=C(COC(=O)c1cc[n+]([O-])cc1)Nc1ccccc1Cl	nt	nt	-7%	27%	nt	8%
O=C(CN(Cc1ccccc1)C1=NCCS1)c1ccccc1	36	2%	-10%	9%	15	-6%
COc1ccc(NS(=O)(=O)c2ccc(N3CCOCC3)c(NC(=O)c3ccccc3Cl)c2)cc1	24	-11%	7%	-32%	nt	2%
CCOc1ccc(-n2c(N)c(C(=O)N3CCN(C)CC3)sc2=S)cc1	nt	nt	-12%	10%	nt	4%
CN1CCc2cc(Cl)c(O)cc2[C@H](c2ccccc2)C1	nt	nt	nt	nt	13	nt
COC(=O)c1ccc(CSc2n[nH]c(=S)s2)o1	?	?	3.5µM*	-1%[46.1 µM]	3	7%[38.3 µM]
C=CCOc1ccc(Br)cc1CNCCO	nt	nt	-25%	0%	nt	12%
O=C(Nc1ccc(N2C(=O)C3C4C=CC(C4)C3C2=O)cc1)Nc1cccnc1 (configuration not stated)	-25	18µM*	?	-5%[46.1 µM]	-2	16%[38.3 µM]
COc1ccc(CCC(=O)Nc2ccc(C)c([N+](=O)[O-])c2)cc1	?	13µM*	10µM*	-4%	nt	2%
